# Whole data set: some 2,900 compounds, median “IRF Lucia reporter activity, fold change vs agonist alone” near 0.9, cut for the highest 2% near 2.8. Shown is part of a subset that was picked to be rich in the highest values.
# Key:
# RAW-Dual [1] = test: IRF Lucia reporter activity, fold change vs agonist alone; cytotoxicity flag (confluency mask): not cytotoxic; higher = enhanced IRF activity
# How it was run: (§1)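 Cytotoxic wells were those whose IncuCyte confluency was below 70% of agonist controls in both mask sets. The cells were RAW-Dual macrophages at 50,000 cells/well in DMEM on 384-well plates, dosed with 50 nL of library stock by pin tool, stimulated with a PRR agonist 1 h later, and kept at 37 °C, 5% CO2 for 20 hours. IRF and NF-κB reporter activity, as fold change over agonist-alone wells, came from supernatant read by QuantiLuc luminescence and QuantiBlue absorbance, respectively.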
# RAW-Dual [2] = test: IRF Lucia reporter activity, fold change vs agonist alone; higher = enhanced IRF activity; conditions: agonist: MPLA (TLR4) […]
# How it was run: as §1
# RAW-Dual [3] = test: IRF Lucia reporter activity, fold change vs agonist alone; cytotoxicity flag (confluency mask): cytotoxic (confluency <70% of control); higher = enhanced IRF activity
# How it was run: as §1
# [4] = agonist: 3'3'-cGAMP (STING) 10 ug/mL
# [5] = library stock concentration (final ~1000-fold dilution): 10 mM, cytotoxicity flag (confluency mask): not cytotoxic
smiles,measurement,setting,value
COc1ccc2cc1Oc1ccc(cc1)CC1c3cc(c(OC)cc3CCN1C)Oc1c(OC)c(OC)cc3c1C(C2)N(C)CC3 (stereo unspecified) (library stock concentration (final ~1000-fold dilution): 10 mM),IRF Lucia reporter activity,RAW-Dual [1]; [4],1.01
same,IRF Lucia reporter activity,RAW-Dual [1]; agonist: LPS (TLR4) 0.1 ug/mL,0.352
COc1ccc2cc1Oc1ccc(cc1)CC1c3cc(c(OC)cc3CCN1C)Oc1c(OC)c(OC)cc3c1C(C2)N(C)CC3 (stereo unspecified),IRF Lucia reporter activity,RAW-Dual [2]; [5],1.07
Cn1c(=O)cc(N2CCCC(N)C2)n(Cc2cc(F)ccc2C#N)c1=O.O=C(O)CCC(=O)O (stereo unspecified),IRF Lucia reporter activity,RAW-Dual [2]; [5],1.13
Cn1c(=O)cc(N2CCCC(N)C2)n(Cc2cc(F)ccc2C#N)c1=O.O=C(O)CCC(=O)O (stereo unspecified) (library stock concentration (final ~1000-fold dilution): 10 mM),IRF Lucia reporter activity,RAW-Dual [1]; [4],1.04
same,IRF Lucia reporter activity,RAW-Dual [1]; agonist: LPS (TLR4) 0.1 ug/mL,1.26
CCC(C)CC(C)CCCCCCCCC(=O)NC1CC(O)C(NCCN)NC(=O)C2C(O)CCN2C(=O)C(C(O)CCN)NC(=O)C(C(O)C(O)c2ccc(O)cc2)NC(=O)C2CC(O)CN2C(=O)C(C(C)O)NC1=O (stereo unspecified),IRF Lucia reporter activity,"RAW-Dual [2]; library stock concentration (final ~1000-fold dilution): 10 mM water, cytotoxicity flag (confluency mask): not cytotoxic",1.21
CCC(C)CC(C)CCCCCCCCC(=O)NC1CC(O)C(NCCN)NC(=O)C2C(O)CCN2C(=O)C(C(O)CCN)NC(=O)C(C(O)C(O)c2ccc(O)cc2)NC(=O)C2CC(O)CN2C(=O)C(C(C)O)NC1=O (stereo unspecified) (library stock concentration (final ~1000-fold dilution): 10 mM water),IRF Lucia reporter activity,RAW-Dual [1]; [4],0.923
same,IRF Lucia reporter activity,RAW-Dual [1]; agonist: LPS (TLR4) 0.1 ug/mL,0.909
Cn1cnc2c(F)c(Nc3ccc(Br)cc3F)c(C(=O)NOCCO)cc21 (library stock concentration (final ~1000-fold dilution): 10 mM),IRF Lucia reporter activity,RAW-Dual [1]; [4],0.728
same,IRF Lucia reporter activity,RAW-Dual [1]; agonist: LPS (TLR4) 0.1 ug/mL,2.67
Cn1cnc2c(F)c(Nc3ccc(Br)cc3Cl)c(C(=O)NOCCO)cc21,IRF Lucia reporter activity,RAW-Dual [2]; [5],2.77
Cn1cnc2c(F)c(Nc3ccc(Br)cc3F)c(C(=O)NOCCO)cc21,IRF Lucia reporter activity,RAW-Dual [2]; [5],2.67
Cn1cnc2c(F)c(Nc3ccc(Br)cc3Cl)c(C(=O)NOCCO)cc21 (library stock concentration (final ~1000-fold dilution): 10 mM),IRF Lucia reporter activity,RAW-Dual [1]; [4],0.69
same,IRF Lucia reporter activity,RAW-Dual [1]; agonist: LPS (TLR4) 0.1 ug/mL,3.1
COCCOc1nc(N)c2[nH]c(=O)n(Cc3ccc(C(=O)O)cc3)c2n1 (library stock concentration (final ~1000-fold dilution): 10 mM),IRF Lucia reporter activity,RAW-Dual [1]; [4],1.54
same,IRF Lucia reporter activity,RAW-Dual [1]; agonist: LPS (TLR4) 0.1 ug/mL,1.06
COC(C(=O)N1Cc2[nH]nc(NC(=O)c3ccc(N4CCN(C)CC4)cc3)c2C1)c1ccccc1 (stereo unspecified),IRF Lucia reporter activity,RAW-Dual [2]; [5],0.147
COC(C(=O)N1Cc2[nH]nc(NC(=O)c3ccc(N4CCN(C)CC4)cc3)c2C1)c1ccccc1 (stereo unspecified) (library stock concentration (final ~1000-fold dilution): 10 mM),IRF Lucia reporter activity,RAW-Dual [1]; [4],0.149
same,IRF Lucia reporter activity,RAW-Dual [1]; agonist: LPS (TLR4) 0.1 ug/mL,0.162
Cn1cncc1C(N)(c1ccc(Cl)cc1)c1ccc2c(c1)c(-c1cccc(Cl)c1)cc(=O)n2C (stereo unspecified),IRF Lucia reporter activity,"RAW-Dual [2]; library stock concentration (final ~1000-fold dilution): 10 mM, cytotoxicity flag (confluency mask): cytotoxic (confluency <70% of control)",0.481
Cn1cncc1C(N)(c1ccc(Cl)cc1)c1ccc2c(c1)c(-c1cccc(Cl)c1)cc(=O)n2C (stereo unspecified) (library stock concentration (final ~1000-fold dilution): 10 mM),IRF Lucia reporter activity,RAW-Dual [3]; [4],0.374
same,IRF Lucia reporter activity,RAW-Dual [3]; agonist: LPS (TLR4) 0.1 ug/mL,0.641
COC(=O)NC(C(=O)N1CCCC1C(=O)Nc1ccc(C2CCC(c3ccc(NC(=O)C4CCCN4C(=O)C(NC(=O)OC)C(C)C)cc3)N2c2ccc(C(C)(C)C)cc2)cc1)C(C)C (stereo unspecified) (library stock concentration (final ~1000-fold dilution): 10 mM),IRF Lucia reporter activity,RAW-Dual [1]; [4],0.995
same,IRF Lucia reporter activity,RAW-Dual [1]; agonist: LPS (TLR4) 0.1 ug/mL,1.21
COC(=O)NC(C(=O)N1CC2(CC2)CC1c1ncc(-c2ccc3c(c2)C(F)(F)c2cc(-c4ccc5nc(C6C7CCC(C7)N6C(=O)C(NC(=O)OC)C(C)C)[nH]c5c4)ccc2-3)[nH]1)C(C)C (stereo unspecified),IRF Lucia reporter activity,RAW-Dual [2]; [5],0.979
COC(=O)NC(C(=O)N1CCCC1C(=O)Nc1ccc(C2CCC(c3ccc(NC(=O)C4CCCN4C(=O)C(NC(=O)OC)C(C)C)cc3)N2c2ccc(C(C)(C)C)cc2)cc1)C(C)C (stereo unspecified),IRF Lucia reporter activity,RAW-Dual [2]; [5],0.973
COC(=O)NC(C(=O)N1CCCC1c1ncc(-c2ccc(-c3ccc(-c4cnc(C5CCCN5C(=O)C(NC(=O)OC)C(C)C)[nH]4)cc3)cc2)[nH]1)C(C)C.Cl.Cl (stereo unspecified) (library stock concentration (final ~1000-fold dilution): 10 mM),IRF Lucia reporter activity,RAW-Dual [1]; [4],0.948
same,IRF Lucia reporter activity,RAW-Dual [1]; agonist: LPS (TLR4) 0.1 ug/mL,7.56
COC(=O)NC(C(=O)N1CCCC1c1ncc(-c2ccc(-c3ccc(-c4cnc(C5CCCN5C(=O)C(NC(=O)OC)C(C)C)[nH]4)cc3)cc2)[nH]1)C(C)C (stereo unspecified),IRF Lucia reporter activity,RAW-Dual [2]; [5],3.26
COC(=O)NC(C(=O)N1CCCC1c1ncc(-c2ccc(-c3ccc(-c4cnc(C5CCCN5C(=O)C(NC(=O)OC)C(C)C)[nH]4)cc3)cc2)[nH]1)C(C)C.Cl.Cl (stereo unspecified),IRF Lucia reporter activity,RAW-Dual [2]; [5],5.97
COCC1CC(c2ncc(-c3ccc4c(c3)COc3cc5c(ccc6[nH]c(C7CCC(C)N7C(=O)C(NC(=O)OC)C(C)C)nc65)cc3-4)[nH]2)N(C(=O)C(NC(=O)OC)c2ccccc2)C1 (stereo unspecified) (library stock concentration (final ~1000-fold dilution): 10 mM),IRF Lucia reporter activity,RAW-Dual [1]; [4],0.767
same,IRF Lucia reporter activity,RAW-Dual [1]; agonist: LPS (TLR4) 0.1 ug/mL,0.91
COC(=O)NC(C(=O)N1CC2(CC2)CC1c1ncc(-c2ccc3c(c2)C(F)(F)c2cc(-c4ccc5nc(C6C7CCC(C7)N6C(=O)C(NC(=O)OC)C(C)C)[nH]c5c4)ccc2-3)[nH]1)C(C)C (stereo unspecified) (library stock concentration (final ~1000-fold dilution): 10 mM),IRF Lucia reporter activity,RAW-Dual [1]; [4],0.913
same,IRF Lucia reporter activity,RAW-Dual [1]; agonist: LPS (TLR4) 0.1 ug/mL,1.23
COC(=O)NC(C(=O)N1CCCC1c1ncc(-c2ccc(-c3ccc(-c4cnc(C5CCCN5C(=O)C(NC(=O)OC)C(C)C)[nH]4)cc3)cc2)[nH]1)C(C)C (stereo unspecified) (library stock concentration (final ~1000-fold dilution): 10 mM),IRF Lucia reporter activity,RAW-Dual [1]; [4],1.04
same,IRF Lucia reporter activity,RAW-Dual [1]; agonist: LPS (TLR4) 0.1 ug/mL,4.15
COC(=O)NC(C(=O)N1CCCC1c1ncc(-c2ccc3c(c2)OC(c2ccccc2)n2c-3cc3cc(-c4cnc(C5CCCN5C(=O)C(NC(=O)OC)C(C)C)[nH]4)ccc32)[nH]1)C(C)C (stereo unspecified) (library stock concentration (final ~1000-fold dilution): 10 mM),IRF Lucia reporter activity,RAW-Dual [1]; [4],1.07
same,IRF Lucia reporter activity,RAW-Dual [1]; agonist: LPS (TLR4) 0.1 ug/mL,1.16
COC(=O)NC(C(=O)N1CCCC1c1ncc(-c2ccc3c(c2)OC(c2ccccc2)n2c-3cc3cc(-c4cnc(C5CCCN5C(=O)C(NC(=O)OC)C(C)C)[nH]4)ccc32)[nH]1)C(C)C (stereo unspecified),IRF Lucia reporter activity,RAW-Dual [2]; [5],1.01
COCC1CC(c2ncc(-c3ccc4c(c3)COc3cc5c(ccc6[nH]c(C7CCC(C)N7C(=O)C(NC(=O)OC)C(C)C)nc65)cc3-4)[nH]2)N(C(=O)C(NC(=O)OC)c2ccccc2)C1 (stereo unspecified),IRF Lucia reporter activity,RAW-Dual [2]; [5],0.857

# From the supplement of paper PMC10037445
